High-throughput results as filed in PubChem BioAssay.
Only some compounds are listed: those with a hit (about 5.4% of all), similar ones and a draw of the others.
Vaccinia Venus: qHTS for Stage-Specific Inhibitors of Vaccinia Orthopoxvirus: Venus Reporter Primary qHTS. Vaccinia virus Venus reporter expression, fluorescence. Potency, µM (highest dose often 36.5 µM), for the others: at the highest dose activity change, negative = inhibition, hits mostly inhibitors. 330,000 tested, 0.46% active. AID 720580, 2013; calls by dose curve; tested in A549 cells; also: nearly all actives have a fitted effect of over 30% in size
Vaccinia mCherry: qHTS for Stage-Specific Inhibitors of Vaccinia Orthopoxvirus: mCherry Reporter Primary qHTS | Vaccinia virus mCherry reporter infection, fluorescence | AID 720579, 2013 | 310,000 tested, 0.63% active | Potency, µM (titrated, usually from 36.5 µM), without a hit: top-dose activity change, negative = inhibition, most hits filed as inhibitors; calls by dose curve; tested in A549 cells; also: nearly all actives have a fitted effect of over 35% in size
Lassa entry inh: qHTS for Inhibitors of binding or entry into cells for Lassa Virus | Lassa virus pseudotype entry inhibition, cell reporter | Potency, µM (titrated, usually from 37.9 µM), without a hit: top-dose activity change, negative = inhibition, most hits filed as inhibitors | 300,000 tested, 1.2% active; calls by dose curve; tested in HEK293 cells; also: nearly all actives have a fitted effect of over 50% in size
MARV entry inh: qHTS for inhibitors of binding or entry into cells for Marburg Virus. 300,000 tested, 1.8% active. Potency, µM (series often up to 37.8 µM), for inactives: top-dose activity change, negative = inhibition, usual class: inhibitors. Marburg virus pseudotyped entry inhibition, cell reporter; calls by dose curve; tested in HEK293 cells
FMDV antiviral: High Throughput Screening for Foot and Mouth Disease Virus Antivirals. FMDV antiviral cell-based qHTS. Potency, µM (doses to about 57.9 µM), for the others: at the highest dose activity change, negative = inhibition, usual class: inhibitors. 410,000 tested, 1.2% active; calls by dose curve; tested in HEK293T cells; also: read-out not given here; nearly all actives have a fitted effect of over 45% in size
Sm TGR block: qHTS Assay for the Inhibitors of Schistosoma Mansoni Peroxiredoxins; Schistosoma mansoni thioredoxin glutathione reductase (TGR), Q962Y6; purified TGR, DTNB reduction, TNB absorbance 405 nm; Potency, µM (highest dose often 114 µM), inactives show at the top dose activity change, negative = inhibition, usual class: inhibitors; 360,000 tested, 3% active; active = well fitted inhibition curve with a large enough effect; inconclusive = small, poorly fitted or top-dose-only effect; inactive = no such curve, though single readings can be large or run the other way; also: nearly all actives have a fitted effect of over 60% in size
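First, TGR (20 nM dispensed) and NADPH were mixed with compound. Second, a 15 min room-temperature incubation followed. Third, further NADPH and then DTNB were added to start the reaction. Finally, TNB absorbance was monitored kinetically.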
Active calls of the source: *; [ ] = dose if it differs, or a comment. % is scaled to controls: 0 for no effect and ±100 for the full control effect; potency is read from the fitted curve at half-maximal effect.

Cc1cc(C)c(S(=O)(=O)N2CCN(C(=O)c3c(C)nn(-c4ccccc4)c3Cl)CC2)c(C)c1 was read as Vaccinia Venus inconclusive, Vaccinia mCherry inactive, Lassa entry inh inconclusive, MARV entry inh 14µM* and FMDV antiviral 25µM*.
`CC(=O)Nc1ccc(S(=O)(=O)N2CCN(C(C)CCc3ccccc3)CC2)cc1` (stereo unspecified) gave Vaccinia Venus -29%, Vaccinia mCherry -27%, Lassa entry inh 16µM*, MARV entry inh 13µM*, FMDV antiviral -12% and Sm TGR block -18%.
COc1ccc(-n2c(C)cc(/C=C3\C(=O)NN(c4ccccc4)C3=O)c2C)cc1 was read as Vaccinia Venus -6%, Vaccinia mCherry -6%, Lassa entry inh 8%, MARV entry inh 17%, FMDV antiviral 47% and Sm TGR block 7%.
For CN(C)c1ccc(/C=C/c2cccc3cc4ccccc4nc23)cc1 the results were Vaccinia Venus 16µM* and Vaccinia mCherry 11µM*.
Screening Fc1ccccc1CCNc1c2c(nc3ncnn13)CCCC2 returned Vaccinia Venus inconclusive, Vaccinia mCherry -4%, Lassa entry inh -14%[46.1 µM], MARV entry inh 6.3µM*, FMDV antiviral -25% and Sm TGR block 1%.
`N#CC1=C(SCC(=O)NCc2ccccc2)NC(=O)CC1c1ccco1` (stereo unspecified) gave Vaccinia Venus -13%, Vaccinia mCherry inactive, Lassa entry inh 1%, MARV entry inh 3%, FMDV antiviral -7% and Sm TGR block 40µM*.
For CCC(C)N(CC(=O)Nc1cccc(C)c1C)C(=O)CCl (stereo unspecified) the results were Vaccinia Venus inconclusive, Vaccinia mCherry 4.5µM*, Lassa entry inh 3.2µM*, MARV entry inh 7%[46.1 µM], FMDV antiviral 16µM* and Sm TGR block 20µM*.
COc1ccc(CCNC(=O)C(=O)NCCC2CCCCN2S(=O)(=O)c2ccccc2)cc1 (stereo unspecified) was read as Vaccinia Venus -19%, Vaccinia mCherry -25%, Lassa entry inh inconclusive, MARV entry inh 0%, FMDV antiviral inconclusive and Sm TGR block 2%.
O=C(NC(=S)Nc1cccc(O)c1)c1ccco1 was read as Vaccinia Venus -17%, Vaccinia mCherry -3%, FMDV antiviral 59% and Sm TGR block 7.9µM*.
For O=[N+]([O-])c1c(Nc2ccc(O)cc2)cc(N2CCOCC2)c2nonc12 the results were FMDV antiviral 46% and Sm TGR block -8%.
For Cc1cc(=S)cc(C)n1CCCn1ccnc1 the results were Vaccinia Venus -11%, Lassa entry inh 21%, MARV entry inh 14%, FMDV antiviral -19% and Sm TGR block 11µM*.
For Cc1cc2c(n1-c1ccc(C(=O)NCc3cccc(Br)c3)cc1)CCC(C)C2 (stereo unspecified) the results were Vaccinia Venus -20%, Vaccinia mCherry -26%, Lassa entry inh inconclusive, FMDV antiviral 19% and Sm TGR block -19%.
For COC(=O)c1ccc([C@@H]2Nc3c(cccc3C(F)(F)F)[C@@H]3C=CC[C@@H]32)cc1 the results were Vaccinia Venus -18%, Vaccinia mCherry -5%, Lassa entry inh -1%[46.1 µM], MARV entry inh inconclusive, FMDV antiviral -8% and Sm TGR block 2%.
COc1cccc(NC(=O)c2oc3ccccc3c2NC(=O)c2ccccc2C)c1 was read as Vaccinia Venus -3%, Vaccinia mCherry -11%, Lassa entry inh 7%[46.1 µM], MARV entry inh 0%[46.1 µM], FMDV antiviral -7% and Sm TGR block -10%.
CCOC(=O)C1=C(C)NC(=O)NC1c1ccc(-c2ccc(Cl)cc2)o1 (stereo unspecified) was read as Vaccinia Venus -19%, Vaccinia mCherry -18%, Lassa entry inh -3%, MARV entry inh inconclusive and FMDV antiviral inconclusive.
COc1cc(C2C(=O)N(C3CCCCCC3)CC(=O)N2Cc2ccccc2)ccc1OC(C)C (stereo unspecified) was read as Vaccinia Venus -12%, Vaccinia mCherry -10%, Lassa entry inh -21%[46.1 µM], FMDV antiviral -7% and Sm TGR block -3%.
CN(C)c1ccc(C=Nc2ccccc2)cc1 was read as Vaccinia Venus -5%, Vaccinia mCherry inconclusive, Lassa entry inh inconclusive, MARV entry inh 27% and Sm TGR block -11%.
Screening COC(=O)C1CCN(c2nc(CN(C)C3CCOC3)nc3cc(OC)c(OC)cc23)CC1 (stereo unspecified) returned Vaccinia Venus 13%, Vaccinia mCherry 3% and FMDV antiviral -3%.
COC(=O)C1=C(C)NC(=O)/C1=C\c1cc(C)n(-c2ccccc2F)c1C was read as Vaccinia Venus 7%, Vaccinia mCherry -16%, Lassa entry inh inconclusive, MARV entry inh inconclusive, FMDV antiviral -1% and Sm TGR block 14µM*.
Screening Cc1cc(OC(C)C(=O)N(Cc2ccc(N(C)C)cc2)Cc2ccco2)ccc1Cl (stereo unspecified) returned Vaccinia Venus -7%, Vaccinia mCherry -16%, Lassa entry inh -4%[46.1 µM], MARV entry inh 1%[46.1 µM], FMDV antiviral -9% and Sm TGR block 2%.
CN(Cc1ccon1)C(=O)CC1C(=O)NCCN1Cc1cccc(F)c1F (stereo unspecified) was read as Vaccinia Venus -10%, Vaccinia mCherry -2%, Lassa entry inh 1%, MARV entry inh inconclusive, FMDV antiviral -13% and Sm TGR block inconclusive.
`COc1cc(NC(=S)NC(=O)c2ccco2)ccc1NC(=O)C(C)C` gave Vaccinia Venus -4%, Vaccinia mCherry -1%, Lassa entry inh inconclusive, MARV entry inh 24%[46.1 µM], FMDV antiviral 44% and Sm TGR block 25µM*.
For CC(C)Oc1ccc(C(=O)Nc2cc(S(=O)(=O)N3CCOCC3)ccc2N2CCOCC2)cc1 the results were Vaccinia Venus -29%, Vaccinia mCherry -13%, Lassa entry inh 13µM*, MARV entry inh inconclusive, FMDV antiviral 13% and Sm TGR block -5%.
O=Cc1ccc2noc(-c3ccc(Cl)cc3)c2c1 was read as Vaccinia Venus -12%, Vaccinia mCherry -14%, Lassa entry inh -2%, MARV entry inh inconclusive, FMDV antiviral 21% and Sm TGR block 50µM*.
For O=C1NC(=O)c2cc(Br)cc3cccc1c23 the results were Vaccinia Venus -6%, Vaccinia mCherry 3%, Lassa entry inh 17%, MARV entry inh -1%[46.1 µM], FMDV antiviral -14% and Sm TGR block -12%.
For CC(C)C(NS(C)(=O)=O)c1nnc2n1CCN(Cc1ccc(Cl)cc1)CC2 (stereo unspecified) the results were Vaccinia Venus -11%, Vaccinia mCherry -22% and FMDV antiviral -10%.
